Some test systems named below: DU-145 prostate; MDA-MB-231 breast; RXF 393 renal; SF-268 CNS; SF-295 CNS; SF-539 CNS; UACC-257 melanoma; M14 melanoma; HCT-15 colon; HT29 colon; SNB-75 CNS; SNB-19 CNS; U251 CNS; SK-MEL-5 melanoma; UACC-62 melanoma; LOX IMVI melanoma; SK-MEL-28 melanoma; MALME-3M melanoma; PC-3 prostate; K-562 leukemia.
Common to all, as to assay: NCI-60 one-dose screen, 48 h (100 = growth as untreated, 0 = no growth, -100 = all killed)
Conditions in all cases: 10 µM

The structures appear in SMILES notation. This is part of a sample that, as a whole, favours compounds with a hit. Of some 83,000 tested, about 20% had one in any assay.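 Plates (96-well) were seeded with cells, treated with compound at one concentration, and incubated for 48 hours before percent growth was determined.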 A number with no mark means an inactive call. Active and inactive are the calls of the source. Rule for the calls: active = growth percent below 10; inactive = the rest.

As for `CC(=O)OC1CC2C(C)(C)CCC[C@]2(C)C2=C1C(O)=C(C(C)C)C(=O)C2=O` (stereo partly specified), the growth is -62.7% (active) with DU-145 prostate; -17.8% (active) in the test on MDA-MB-231 breast; -59.8% (active) in the test on RXF 393 renal; 15.7% in the test on SF-268 CNS; -53.1% (active) with SF-295 CNS; -7.95% (active) in the test with SF-539 CNS. The growth was -12% (active) with UACC-257 melanoma; -43% (active) in the test with M14 melanoma; -23.1% (active) with HCT-15 colon; 17.2% in the test with HT29 colon; -13.3% (active) in the test on SNB-75 CNS; 21.6% in the test with SNB-19 CNS. The growth is 19.5% in the test on U251 CNS; -99.7% (active) with SK-MEL-5 melanoma; -60.1% (active) with UACC-62 melanoma; -43% (active) in the test with LOX IMVI melanoma; -42.8% (active) with SK-MEL-28 melanoma.
As to `Nc1cc(-c2ccncc2)c[nH]c1=O`, the growth with DU-145 prostate was 110%; with MALME-3M melanoma, 123%; in the test with MDA-MB-231 breast it was 115%; with RXF 393 renal, 125%; in the test with SF-268 CNS, 103%; in the test with SF-539 CNS, 104%. In addition, the growth was 111% with UACC-257 melanoma; 107% in the test on M14 melanoma; 103% with HCT-15 colon; 103% in the test on HT29 colon; 76.6% with SNB-75 CNS; 111% in the test with SNB-19 CNS. The growth in the test with U251 CNS was 103%; in the test with PC-3 prostate it was 89.1%; in the test with SK-MEL-5 melanoma, 106%; in the test with UACC-62 melanoma, 109%; in the test with LOX IMVI melanoma it was 91.7%; in the test on SK-MEL-28 melanoma, 105%.
Consider `O=C(COc1cccc(/C=C2\CSc3ccc(Cl)cc3C2=O)c1)c1ccc(Cl)cc1`, for which the growth with K-562 leukemia was 17.3%; in the test on MDA-MB-231 breast, 32%; with SF-268 CNS, 88.2%; in the test on SF-295 CNS it was 81.2%; in the test with SF-539 CNS, 80.3%; with UACC-257 melanoma, 84.6%. Besides, the growth was 94.7% with M14 melanoma; 47.9% in the test with HCT-15 colon; 16.7% in the test with HT29 colon; 74.7% in the test with SNB-75 CNS; 89.1% with SNB-19 CNS; 59.9% with U251 CNS. The growth in the test with PC-3 prostate was 43.7%; with SK-MEL-5 melanoma, 86.1%; with UACC-62 melanoma, 71.1%; in the test on LOX IMVI melanoma, 23.8%; in the test with SK-MEL-28 melanoma, 107%.
As for `Cc1cc(Cl)ccc1Nc1nc(C(F)(F)F)ccc1C(=O)N/N=C/c1cccc(O)c1`, the growth with K-562 leukemia is 20.7%; in the test with MDA-MB-231 breast, 39.7%; with SF-268 CNS, 39.3%; with SF-295 CNS, 6.71% (active); in the test on SF-539 CNS it was 23.5%; with UACC-257 melanoma, 44.1%. Also, the growth was 43.9% in the test with M14 melanoma; 23% with HCT-15 colon; 23.7% in the test on HT29 colon; 28.9% in the test on SNB-75 CNS; 63.5% with SNB-19 CNS; 30.5% with U251 CNS. Further, the results for the growth in the test with SK-MEL-5 melanoma, with UACC-62 melanoma and in the test with SK-MEL-28 melanoma were -52.1% (active), 38.7% and 52.4%, respectively.
For `O=C(N/N=C/c1c(Cl)cccc1Cl)c1ccccc1Nc1cccc(C(F)(F)F)c1`, the growth in the test with K-562 leukemia is 77.2%; with MDA-MB-231 breast, 83.2%; in the test on SF-268 CNS it was 95.5%; with SF-295 CNS it was 61.5%; with SF-539 CNS it was 75%; in the test with UACC-257 melanoma it was 102%. Further, the growth was 99.4% with M14 melanoma; 88.5% in the test on HCT-15 colon; 103% with HT29 colon; 105% in the test on SNB-75 CNS; 97% in the test with SNB-19 CNS; 89.9% with PC-3 prostate. The growth in the test on SK-MEL-5 melanoma is 72.9%; in the test with UACC-62 melanoma it was 87.1%; in the test with SK-MEL-28 melanoma, 99.5%.
For the compound `C=C(NC(=O)C(=C)NC(=O)c1csc(C2=NC3c4csc(n4)C4NC(=O)c5csc(n5)C(C(C)(O)C(C)O)NC(=O)C5CSC(=N5)C(=CC)NC(=O)C(C(C)O)NC(=O)c5csc(n5)C3(CC2)NC(=O)C(C)NC(=O)C(=C)NC(=O)C(C)NC(=O)C(C(C)CC)NC2C=Cc3c(C(C)O)cc(nc3C2O)C(=O)OC4C)n1)C(N)=O` (stereo unspecified), the growth is 65.5% in the test with DU-145 prostate; 26.9% with MALME-3M melanoma; 9.76% (active) with MDA-MB-231 breast; -41.3% (active) in the test with RXF 393 renal; 27.1% in the test with SF-268 CNS; 1.63% (active) in the test on SF-539 CNS. Also, the growth was 26.4% with UACC-257 melanoma; 2.27% (active) in the test on M14 melanoma; 36.9% with HCT-15 colon; 3.8% (active) with HT29 colon; 66.7% in the test on SNB-75 CNS; 66.6% with SNB-19 CNS. Moreover, the growth in the test with U251 CNS is 8.08% (active); with PC-3 prostate it was 63.7%; with SK-MEL-5 melanoma, -5.61% (active); with LOX IMVI melanoma, -7.87% (active); in the test with SK-MEL-28 melanoma, -34.5% (active).
As to `COc1ccc(C(=O)COc2cccc(/C=C3\Cc4ccccc4C3=O)c2)cc1`, the growth is 80.5% with K-562 leukemia; 66.5% with MDA-MB-231 breast; 77.2% with SF-268 CNS; 87.1% in the test with SF-295 CNS; 75.9% with SF-539 CNS; 83.5% in the test with UACC-257 melanoma. Moreover, the growth with M14 melanoma was 81.2%; with HCT-15 colon, 85.6%; with HT29 colon it was 82.1%; in the test on SNB-75 CNS, 46.8%; in the test on SNB-19 CNS it was 90.8%; in the test with U251 CNS it was 82.6%. Moreover, the growth in the test on PC-3 prostate was 82%; in the test on SK-MEL-5 melanoma, 67.3%; with UACC-62 melanoma, 61.3%; in the test with LOX IMVI melanoma, 90.3%; in the test with SK-MEL-28 melanoma, 103%.
On to `COc1ccccc1/C=N\N/C(N)=N\N=C\c1ccccc1OC`, for which the growth was 2.34% (active) in the test with K-562 leukemia; 21.7% with MDA-MB-231 breast; 41.4% in the test with SF-268 CNS; 5.03% (active) with SF-295 CNS; -35.5% (active) in the test with SF-539 CNS; 46.3% with UACC-257 melanoma. In addition, the growth was -3.67% (active) with M14 melanoma; 1.27% (active) in the test on HCT-15 colon; -1.01% (active) in the test with HT29 colon; 21.5% with SNB-75 CNS; 35.3% in the test on SNB-19 CNS; 5.71% (active) with U251 CNS. For the same compound, the growth with PC-3 prostate was 29.3%; with SK-MEL-5 melanoma, -30% (active); with UACC-62 melanoma, 19.7%; in the test on LOX IMVI melanoma, 5.74% (active); in the test on SK-MEL-28 melanoma, 56.9%.
With `COc1ccc(C(=O)CC(CC(=O)c2ccc(OC)cc2)c2c(C)nn(-c3ccccc3)c2Cl)cc1`, the growth in the test with DU-145 prostate is 110%; with MALME-3M melanoma, 92.4%; with MDA-MB-231 breast, 90.9%; with RXF 393 renal it was 98.4%; in the test on SF-268 CNS it was 101%; in the test on SF-295 CNS it was 92.2%. Further, the growth was 118% in the test on UACC-257 melanoma; 90.5% in the test with M14 melanoma; 100% in the test with HCT-15 colon; 87% in the test on HT29 colon; 91.3% with SNB-75 CNS; 93.3% in the test on SNB-19 CNS. The growth in the test on U251 CNS is 102%; with PC-3 prostate, 85.6%; with SK-MEL-5 melanoma, 90.2%; in the test on UACC-62 melanoma, 88.3%; with LOX IMVI melanoma, 83.3%; with SK-MEL-28 melanoma, 105%.
